From PubChem BioAssay (NCI) come the findings set out here.

Structures are written as SMILES. Compounds without any hit were thinned out: in the full panel of roughly 83,000, 20% have a hit.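 Treatment: one concentration, 48 hours, 96-well format. Scoring: percent growth, with anything below 10 considered active.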 Unmarked numbers belong to inactive results. Activity calls are given as the source filed them.

Some test systems named below: SR leukemia; RPMI-8226 leukemia; OVCAR-8 ovarian; OVCAR-5 ovarian; OVCAR-4 ovarian; SK-OV-3 ovarian; IGROV1 ovarian; OVCAR-3 ovarian; HS 578T breast; NCI/ADR-RES ovarian.
Holding throughout (assay): NCI-60 one-dose screen, 48 h (100 = growth as untreated, 0 = no growth, -100 = all killed)
Common to all, as to settings: 10 µM

For the compound `Cc1ccn2c(C(=O)c3ccccc3)cc(-c3cc(-c4ccc(N(C)C)cc4)c(C#N)c(N)n3)c2c1`, the growth with SR leukemia was 75.9%; in the assay on RPMI-8226 leukemia, 82.5%; in the assay with OVCAR-8 ovarian, 15.1%; in the assay on OVCAR-5 ovarian, 83.4%; in the assay on OVCAR-4 ovarian, 45.5%; with SK-OV-3 ovarian, 65.2%. Moreover, the growth is 86.3% with IGROV1 ovarian, 58.2% with OVCAR-3 ovarian, 33.2% with HS 578T breast and 50.8% with NCI/ADR-RES ovarian.
For `Cn1cc(/C=N/Nc2ccnc3cc(Cl)ccc23)c2ccccc21`, the growth is -25% (active) in the assay with SR leukemia; -41.4% (active) with RPMI-8226 leukemia; -52.7% (active) with OVCAR-8 ovarian; -90.5% (active) in the assay on OVCAR-5 ovarian; -76.4% (active) in the assay on OVCAR-4 ovarian; -72.3% (active) with IGROV1 ovarian. In addition, the values for the growth with OVCAR-3 ovarian, in the assay on HS 578T breast and in the assay with NCI/ADR-RES ovarian were -89.8% (active), -63.7% (active) and -79.8% (active), respectively.
Turning to `C/C(=C\c1ccc(O)cc1O)c1ccc2ccc(O)cc2[o+]1`, the growth is 20.2% with SR leukemia; 65.7% in the assay with RPMI-8226 leukemia; 192% in the assay on OVCAR-5 ovarian; 74.4% in the assay with OVCAR-4 ovarian; 103% with SK-OV-3 ovarian; 47.8% in the assay on IGROV1 ovarian. Further, the growth was 28.7% with OVCAR-3 ovarian, 90.2% with HS 578T breast and 22.1% with NCI/ADR-RES ovarian.
Regarding `Cc1cc2nc3c4ccccc4n(CCO)c3nc2cc1C`, the growth in the assay on SR leukemia is 27.2%; in the assay with RPMI-8226 leukemia, 93%; in the assay on OVCAR-8 ovarian, 72.7%; in the assay with OVCAR-5 ovarian it was 103%; in the assay on OVCAR-4 ovarian, -43.7% (active); with SK-OV-3 ovarian, 81.7%. For the same compound, the growth is 58.4% with IGROV1 ovarian, 78.7% in the assay with OVCAR-3 ovarian, 48.3% in the assay on HS 578T breast and 62.3% in the assay on NCI/ADR-RES ovarian.
For the compound `COc1ccc2[nH]c(=O)c(CSc3ccc(Nc4nccc(-c5ccc(Cl)cc5)n4)cc3)cc2c1`, the growth was 90.9% in the assay with SR leukemia; 81.3% in the assay with RPMI-8226 leukemia; 96.6% in the assay on OVCAR-5 ovarian; 94.8% with OVCAR-4 ovarian; 119% in the assay with SK-OV-3 ovarian; 105% with IGROV1 ovarian. Moreover, the growth is 116% with OVCAR-3 ovarian, 63.8% in the assay on HS 578T breast and 73.7% in the assay on NCI/ADR-RES ovarian.
Take `COc1cc(-c2nc3cc(Cl)c(Cl)cc3[nH]2)ccc1OCc1nnc(-c2ccc(Br)cc2)o1`: the growth is -34.4% (active) in the assay on SR leukemia; -23.2% (active) in the assay with RPMI-8226 leukemia; 15.7% with OVCAR-8 ovarian; 39.6% in the assay with OVCAR-5 ovarian; -92.2% (active) in the assay on OVCAR-4 ovarian; 42% in the assay with IGROV1 ovarian. The growth in the assay with OVCAR-3 ovarian was -47.6% (active); in the assay with HS 578T breast, -22.5% (active); in the assay on NCI/ADR-RES ovarian, 22%.
For `OCCNc1oc(-c2ccccc2)nc1[P+](c1ccccc1)(c1ccccc1)c1ccccc1`, the growth with SR leukemia is 1.42% (active); in the assay with RPMI-8226 leukemia, 3.91% (active); in the assay on OVCAR-8 ovarian it was 7.35% (active); with OVCAR-5 ovarian, 31.2%; with OVCAR-4 ovarian, 10.2%; in the assay on IGROV1 ovarian it was -12.9% (active). The values for the growth with OVCAR-3 ovarian, with HS 578T breast and in the assay with NCI/ADR-RES ovarian were -9.22% (active), -3.9% (active) and 99%, respectively.
As for `O=C(CSc1nnc(-c2ccc3nc(-c4ccccc4)[nH]c3c2)o1)Nc1ccc(Br)cc1`, the growth with SR leukemia is 32.1%; with RPMI-8226 leukemia, 41%; with OVCAR-8 ovarian, 24.8%; in the assay with OVCAR-5 ovarian, 86.1%; in the assay with OVCAR-4 ovarian, 81.3%; in the assay on SK-OV-3 ovarian, 80%. The growth is 80.4% in the assay with IGROV1 ovarian, 73.9% in the assay on OVCAR-3 ovarian, 79.6% in the assay on HS 578T breast and 78.1% in the assay with NCI/ADR-RES ovarian.
As to `Cc1cc(=O)oc2cc(OCCCCOc3ccc(/C=C/C(=O)Nc4ccccc4[N+](=O)[O-])cc3)ccc12`, the growth is 88% in the assay on SR leukemia; 108% in the assay on RPMI-8226 leukemia; 111% with OVCAR-8 ovarian; 108% in the assay on OVCAR-5 ovarian; 109% with OVCAR-4 ovarian; 106% with IGROV1 ovarian. Also, the growth was 128% in the assay with OVCAR-3 ovarian, 111% with HS 578T breast and 115% in the assay with NCI/ADR-RES ovarian.
For `CCOc1ccc2ncc(C#Cc3cncc(C(=O)Nc4ccc(CN5CCN(C)CC5)c(C(F)(F)F)c4)c3)n2n1`, the growth was 1.01% (active) with SR leukemia; -13.3% (active) in the assay on RPMI-8226 leukemia; -60.9% (active) in the assay on OVCAR-8 ovarian; -87% (active) in the assay on OVCAR-5 ovarian; -60.6% (active) with OVCAR-4 ovarian; -58.2% (active) in the assay with IGROV1 ovarian. Moreover, the growth in the assay with OVCAR-3 ovarian was -79.1% (active); in the assay on HS 578T breast, -28.2% (active); with NCI/ADR-RES ovarian, -70.1% (active).
Take `COc1cc2c3c(n(CCCn4ccnc4)c(=O)c2cc1OC)-c1nc2c(cc1C3=O)OCO2`: the growth in the assay with SR leukemia is 13.8%; with RPMI-8226 leukemia it was 44.3%; with OVCAR-8 ovarian, 43.6%; in the assay on OVCAR-5 ovarian, 57.2%; in the assay with OVCAR-4 ovarian it was 80.9%; with SK-OV-3 ovarian, 18.3%. In addition, the growth with IGROV1 ovarian was 56%; in the assay on OVCAR-3 ovarian, 48.5%; with HS 578T breast it was 119%; in the assay with NCI/ADR-RES ovarian, 84.2%.
`O=C(CSc1nnc(-c2c[nH]c3ccccc23)n1-c1ccccc1)Nc1ccc(C(=O)/C=C/c2ccc(Br)cc2)cc1`: the growth in the assay with SR leukemia was 72.3%; in the assay with RPMI-8226 leukemia, 7.63% (active); with OVCAR-8 ovarian, 95.6%; with OVCAR-5 ovarian, 93.3%; with OVCAR-4 ovarian, 91.2%; with IGROV1 ovarian, 80.5%. The growth in the assay with OVCAR-3 ovarian was 81%; in the assay with HS 578T breast it was 82.2%; in the assay on NCI/ADR-RES ovarian, 94.9%.
`COc1ccc(C(=O)/C=C/c2cc(C(F)(F)F)cc(C(F)(F)F)c2)cc1S(N)(=O)=O`: the growth in the assay with SR leukemia is 5.52% (active); in the assay on RPMI-8226 leukemia it was 3.03% (active); in the assay on OVCAR-8 ovarian, -29.8% (active); in the assay with OVCAR-5 ovarian, -93.6% (active); with OVCAR-4 ovarian it was -80% (active); in the assay on IGROV1 ovarian, -69% (active). Also, the growth with OVCAR-3 ovarian is -88.6% (active); with HS 578T breast it was -12.8% (active); in the assay with NCI/ADR-RES ovarian, -34% (active).
With `Cc1cc(C(F)(F)F)ccc1C(=O)Nc1sc2c(c1C#N)CCC(=O)C2`, the growth is -9.8% (active) with SR leukemia; 2.68% (active) with RPMI-8226 leukemia; -9.16% (active) in the assay on OVCAR-8 ovarian; -33.3% (active) in the assay on OVCAR-5 ovarian; -39.7% (active) in the assay with OVCAR-4 ovarian; -5.43% (active) in the assay on IGROV1 ovarian. Besides, the growth in the assay with OVCAR-3 ovarian is -48.2% (active); in the assay with HS 578T breast, -7.86% (active); in the assay with NCI/ADR-RES ovarian, -24.8% (active).
Turning to `COc1cc2c3c(n(CCCN4CCOCC4)c(=O)c2cc1OC)-c1nc2c(cc1C3=O)OCO2`, the growth in the assay with SR leukemia is 12.5%; with RPMI-8226 leukemia, 18.7%; with OVCAR-8 ovarian, 30.3%; in the assay on OVCAR-5 ovarian, 37.2%; in the assay with OVCAR-4 ovarian it was 6.71% (active); in the assay with IGROV1 ovarian it was 36.7%. Moreover, the values for the growth in the assay with OVCAR-3 ovarian, in the assay with HS 578T breast and in the assay with NCI/ADR-RES ovarian were 8.69% (active), 71.6% and 17.1%, respectively.
As for `O=C(CNc1nc(-c2ccccc2)cs1)Nc1ccc([N+](=O)[O-])cc1Cl`, the growth in the assay with SR leukemia was 16.7%; in the assay with RPMI-8226 leukemia it was 15.5%; in the assay on OVCAR-5 ovarian it was 36.4%; in the assay on OVCAR-4 ovarian, 45.4%; in the assay on SK-OV-3 ovarian, 35.8%; in the assay with IGROV1 ovarian, 33.9%. The growth with OVCAR-3 ovarian was 23.4%; in the assay on HS 578T breast, 17.6%; with NCI/ADR-RES ovarian, -7% (active).
On to `C=C[C@@]12CN3CC[C@]1(O)[C@@](C(=O)OC)(CO2)c1[nH]c2ccccc2c1C3`, for which the growth is 75.5% in the assay with SR leukemia; 46.9% in the assay on RPMI-8226 leukemia; 49.2% in the assay with OVCAR-5 ovarian; 62.3% with OVCAR-4 ovarian; 115% with SK-OV-3 ovarian; 95.2% in the assay with IGROV1 ovarian. The growth is 61.6% with OVCAR-3 ovarian, 80.5% with HS 578T breast and 49.1% with NCI/ADR-RES ovarian.
On to `N#Cc1ccc(-c2nn(-c3ccc(C(=O)O)cc3)cc2CNc2cc(Cl)cc(Cl)c2)cc1`, for which the growth with SR leukemia is 36.5%; with RPMI-8226 leukemia, 21.6%; in the assay on OVCAR-8 ovarian it was 47.6%; with OVCAR-5 ovarian it was 84%; in the assay on OVCAR-4 ovarian it was 65.4%; with IGROV1 ovarian it was 52.5%. The figures for the growth with OVCAR-3 ovarian, in the assay with HS 578T breast and with NCI/ADR-RES ovarian were 45.7%, 50.2% and 17.2%, respectively.
